Source: PubChem BioAssay (National Center for Advancing Translational Sciences (NCATS))
An excerpt weighted towards active compounds, which were near 0.93% of everything screened.
PKM2 activator: increases activity of human pyruvate kinase M2 | 260,000 tested, 0.34% active | Potency, µM (series often up to 57.5 µM), without a hit: at the top dose activation, hits mostly activators | purified PKM2, Kinase-Glo ATP luminescence, activation; response scale: 0% is enzyme alone, no compound; further: potency means the concentration at half of the fitted maximal effect; on the % scale 0 is the no-effect control and ±100 the full control effect; nearly all actives have a fitted effect of over 55% in size
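Purified hPK-M2 (>95%) run at intermediate activity with 0.1 mM ADP and 0.5 mM PEP in 50 mM imidazole pH 7.2, KCl, MgCl2; 1 h room temperature. ATP formed read by Kinase-Glo luminescence; normalized to uninhibited and no-enzyme controls.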
Six1-Eya2 inh: Six1/Eya2 interaction inhibition; AlphaScreen GST-Six1/His-Eya2 binding, biochemical; hits give low values; activity change, % (no concentration beside the values); 360,000 tested, 0.56% active; in the data active means activity change below about -65%; inconclusive means mostly about -30% to -63%; further: on the % scale 0 is the no-effect control and ±100 the full control effect
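Compounds are tested against tagged Six1 and Eya2 proteins bridged by glutathione donor and nickel acceptor beads; after a one-hour incubation at 37 °C without light, AlphaScreen emission is recorded.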
MBNL1 CUG block: MBNL1-poly(CUG) RNA binding inhibition. Potency, µM (titrated, usually from 57.5 µM), for inactives: at the highest dose activity change, negative = inhibition, most hits filed as inhibitors. AID 2675. Q9NR56. TR-FRET MBNL1-His/biotin-(CUG)12 binding, 665/545 ratio. 280,000 tested, 0.036% active; active means well fitted inhibition curve with a large enough effect in the signal ratio, with a control signal flat, not every such curve was filed as active; inconclusive means small, poorly fitted or top-dose-only effect, or effect the other way, or a change in a side signal; inactive means no such curve, though single readings can be large or run the other way; the % refers to the signal ratio; further: potency means the concentration at half of the fitted maximal effect; on the % scale 0 is the no-effect control and ±100 the full control effect
Target sequence (Q9NR56 whole entry, looked up): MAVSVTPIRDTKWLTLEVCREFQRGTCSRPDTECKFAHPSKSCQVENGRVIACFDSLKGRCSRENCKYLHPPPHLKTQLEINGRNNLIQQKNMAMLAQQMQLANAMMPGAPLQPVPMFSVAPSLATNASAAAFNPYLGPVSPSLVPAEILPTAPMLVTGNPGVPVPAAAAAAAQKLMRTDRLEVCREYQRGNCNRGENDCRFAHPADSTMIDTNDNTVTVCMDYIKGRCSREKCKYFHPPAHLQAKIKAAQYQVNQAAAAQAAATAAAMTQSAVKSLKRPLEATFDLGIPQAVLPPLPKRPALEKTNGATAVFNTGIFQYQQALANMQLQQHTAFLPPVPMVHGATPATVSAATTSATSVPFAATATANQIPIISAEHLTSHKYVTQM
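Compound titration spanned 92 nM–58 uM against the MBNL1-His/biotin-(CUG)12 complex. After 60 min at room temperature with 5 nM streptavidin-XL665 and 0.055 ng/ul terbium anti-His, ratiometric 665/545 nm emission (Ex 340 nm) normalized to controls.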
CtBP-E1A inh: inhibitors of CtBP/E1A interaction | AID 651724 | AlphaScreen GST-E1A/His-CtBP binding, 1536-well; hits give low values | activity change, % (no concentration beside the values) | 340,000 tested, 0.49% active; in the data active means activity change below about -65%; inconclusive means mostly about -30% to -63%; further: on the % scale 0 is the no-effect control and ±100 the full control effect
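Protein mix (5X: 125 nM each GST-E1A, His-CtBP) was incubated with pinned compound 2 h at 37 deg C in dark, in 50 mM Tris pH 8.0 buffer with 300 mM NaCl. Glutathione donor and nickel acceptor beads followed; AlphaScreen signal read after 1 h.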
MBNL1-CUG FRET: blocks human MBNL1 binding to CUG repeat RNA, TR-FRET validation. shares compounds with MBNL1 CUG block. TR-FRET MBNL1-His / biotin-(CUG)12 binding, 60 min. Potency, µM (titrated, usually from 57.6 µM), for the others: at the highest dose activity change, negative = inhibition, actives largely listed as inhibitors. 140 tested, 50% active. AID 493199
MBNL1-CUG Alpha: blocks MBNL1 binding to (CUG)12 RNA in AlphaScreen | AlphaScreen MBNL1-His / biotin-(CUG)12 binding | shares compounds with MBNL1 CUG block | Potency, µM (titrated, usually from 57.7 µM), for inactives: top-dose activity, negative = inhibition, actives largely listed as inhibitors | 140 tested, 30% active | AID 493205
MBNL1 HTRF CS: MBNL1-CUG RNA binding inhibitor counterscreen activity; His-Menin/biotin-MLL peptide TR-FRET counterscreen; 120 tested, 20% active; Potency, µM (titrated, usually from 57.6 µM), inactives show at the highest dose activity, negative = inhibition, usual class: inhibitors; AID 651843; shares compounds with MBNL1 CUG block
The depositor's hits bear a star. Unless noted, the call rests on the fitted dose curve; in most records, active means well fitted curve in the direction sought with a large enough effect; inconclusive means small, poorly fitted or top-dose-only effect, or another doubt; inactive means no such curve, though single readings can be large; an effect the other way counts as inactive or inconclusive.

Screening COC(=O)[C@@]1(Cc2ccccc2)[C@H]2c3cc(C(=O)N(C)C)[nH]c3C[C@H]2CN1C(=O)c1ccccc1 returned PKM2 activator 7%.
Screening O=C1NC(=O)N(c2ccccc2)C(=O)/C1=C/c1ccc(Sc2ccccc2)o1 returned PKM2 activator 28µM*, Six1-Eya2 inh -4, MBNL1 CUG block -5% and CtBP-E1A inh 1.
Screening NC(Cc1ccccc1)c1nc2ccccc2[nH]1 (stereo not given) returned Six1-Eya2 inh -14, MBNL1 CUG block 6% and CtBP-E1A inh -6.
`CN1CCC2(CC1)C(C#N)=C(N)NC(S)=C2C#N` gave PKM2 activator 3%, Six1-Eya2 inh inconclusive, MBNL1 CUG block 4µM*, CtBP-E1A inh inconclusive, MBNL1-CUG FRET 33µM*, MBNL1-CUG Alpha 1% and MBNL1 HTRF CS 16µM*.
Screening CN(C)C(Cc1ccc(Cl)cc1)C(=O)c1ccccc1 (stereo not given) returned PKM2 activator 1%, Six1-Eya2 inh 2, MBNL1 CUG block -6% and CtBP-E1A inh 7.
CCn1cc(CN2CCCC(C(=O)c3cccc(OC)c3)C2)c(C)n1 (stereo not given) was read as PKM2 activator 0%, Six1-Eya2 inh -30, MBNL1 CUG block 50µM*, CtBP-E1A inh 0, MBNL1-CUG FRET inconclusive, MBNL1-CUG Alpha -11% and MBNL1 HTRF CS -9%.
`COc1ccc2nc(NC(=O)CCc3nc(C4=CCN(C)CC4)no3)sc2c1` gave PKM2 activator 1%, Six1-Eya2 inh -5, MBNL1 CUG block 20µM*, CtBP-E1A inh -1, MBNL1-CUG FRET inconclusive, MBNL1-CUG Alpha 16µM* and MBNL1 HTRF CS inconclusive.
O=C(O)CCCCC1SCC2NC(=O)NC21 (stereo not given) was read as PKM2 activator -43%, Six1-Eya2 inh 3, MBNL1 CUG block 0.1µM*, CtBP-E1A inh 8, MBNL1-CUG FRET 0.041µM*, MBNL1-CUG Alpha 0.0041µM* and MBNL1 HTRF CS 0.015µM*.
For O=C1NO[C@@H]2CN[C@@H](C(=O)O)[C@H]12 the results were PKM2 activator -2%.
For Cc1ccsc1C(=O)C1CCCN(Cc2c(C)nn(C(C)C)c2C)C1 (stereo not given) the results were PKM2 activator -8%, Six1-Eya2 inh 4, MBNL1 CUG block 32µM*, CtBP-E1A inh 1, MBNL1-CUG FRET 41µM*, MBNL1-CUG Alpha -26% and MBNL1 HTRF CS -22%.
`COc1ccc(N2C(=O)NC(=O)/C(=C\c3ccc([N+](=O)[O-])s3)C2=O)cc1` gave PKM2 activator -1%, Six1-Eya2 inh inconclusive, MBNL1 CUG block inconclusive and CtBP-E1A inh -21.
For Cc1ccsc1C(=O)C1CCCN(Cc2ccc(-n3cccn3)cc2)C1 (stereo not given) the results were PKM2 activator 5%, Six1-Eya2 inh -5, MBNL1 CUG block 6.3µM*, CtBP-E1A inh 23, MBNL1-CUG FRET 3.3µM*, MBNL1-CUG Alpha inconclusive and MBNL1 HTRF CS 18µM*.
Cn1c(O)c(C(c2ccncc2)c2c(O)n(C)c(=S)n(C)c2=O)c(=O)n(C)c1=S was read as PKM2 activator -2%, Six1-Eya2 inh -68*, MBNL1 CUG block -4% and CtBP-E1A inh inconclusive.
For CC(=NCCc1ccccc1)c1c(O)[nH]c(=O)[nH]c1=O the results were PKM2 activator 28µM*, Six1-Eya2 inh 4, MBNL1 CUG block -8% and CtBP-E1A inh 3.
Screening COc1cc2c(cc1C=O)OCO2 returned PKM2 activator -6%, Six1-Eya2 inh -7 and CtBP-E1A inh -15.
For COC(=O)[C@@H]1C[C@@]2(O)[C@H](O)[C@H](O)[C@H](O)C[C@H]2N1Cc1cccnc1 the results were PKM2 activator 8%.
